Compounds without any hit were thinned out: in the full panel of roughly 83,000, 20% have a hit.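 Testing used 96-well plates and a 48-hour single-concentration exposure. Example: -40 means 40% of the starting cells died.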 Active and inactive are the calls of the source. How the source made its calls: active means growth percent below 10; inactive means the rest.
What was measured:
Assay in all cases: NCI-60 one-dose screen, 48 h (100 = growth as untreated, 0 = no growth, -100 = all killed)
Conditions in all cases: 10 µM unless noted
NCI-H23 lung = tested on: NCI-H23 lung
NCI-H226 lung = tested on: NCI-H226 lung
NCI-H322M lung = tested on: NCI-H322M lung
HOP-62 NSCLC = tested on: HOP-62 NSCLC
NCI-H460 lung = tested on: NCI-H460 lung
HOP-92 NSCLC = tested on: HOP-92 NSCLC
NCI-H522 lung = tested on: NCI-H522 lung
A549/ATCC NSCLC = tested on: A549/ATCC NSCLC
786-0 renal = tested on: 786-0 renal
COLO 205 colon = tested on: COLO 205 colon
DU-145 prostate = tested on: DU-145 prostate
K-562 leukemia = tested on: K-562 leukemia
MALME-3M melanoma = tested on: MALME-3M melanoma
MDA-MB-231 breast = tested on: MDA-MB-231 breast
RXF 393 renal = tested on: RXF 393 renal
SF-268 CNS = tested on: SF-268 CNS
SF-295 CNS = tested on: SF-295 CNS
SF-539 CNS = tested on: SF-539 CNS
UACC-257 melanoma = tested on: UACC-257 melanoma
M14 melanoma = tested on: M14 melanoma

Measured: growth

Cc1ccc(-c2nc(/C=C3/C(=O)Nc4ccc(F)cc43)c3ccccn23)cc1
active: DU-145 prostate -23.1%
inactive: NCI-H23 lung 77.1% | NCI-H226 lung 95.2% | NCI-H322M lung 91.6% | HOP-62 NSCLC 92.8% | NCI-H460 lung 36% | HOP-92 NSCLC 82.2% | NCI-H522 lung 62.7% | A549/ATCC NSCLC 81.8% | 786-0 renal 112% | COLO 205 colon 81.9% | K-562 leukemia 93.7% | MALME-3M melanoma 75.8% | MDA-MB-231 breast 91% | RXF 393 renal 63.5% | SF-268 CNS 75.6% | SF-295 CNS 76% | SF-539 CNS 82.3% | UACC-257 melanoma 95.5% | M14 melanoma 98.8%

O=C1/C=C/[C@@H](O)[C@@H]2C[C@@H](O)C[C@H]2/C=C/CCC[C@H](CCO)O1
inactive: NCI-H23 lung 10.2% | NCI-H322M lung 29.3% | HOP-62 NSCLC 31% | NCI-H460 lung 15.9% | A549/ATCC NSCLC 17.7% | DU-145 prostate 16.6% | K-562 leukemia 17.7% | SF-268 CNS 12.4% | SF-295 CNS 12.1% | SF-539 CNS 31.7% | UACC-257 melanoma 27% | M14 melanoma 12.3%
active: NCI-H226 lung -38.9% | HOP-92 NSCLC -7.37% | NCI-H522 lung -12.4% | 786-0 renal -51.7% | COLO 205 colon -66.9% | MALME-3M melanoma -11.4% | MDA-MB-231 breast -83.1% | RXF 393 renal -7.43%

CCn1c(-c2cc3c([nH]c4ccccc43)c(-c3cccc(O)c3)n2)n[nH]c1=S
inactive: NCI-H23 lung 68.4% | NCI-H226 lung 75.9% | NCI-H322M lung 73.2% | HOP-62 NSCLC 18.3% | NCI-H460 lung 47.1% | HOP-92 NSCLC 12.7% | A549/ATCC NSCLC 38% | 786-0 renal 13.5% | COLO 205 colon 92.5% | DU-145 prostate 62.3% | K-562 leukemia 14.3% | MALME-3M melanoma 51% | MDA-MB-231 breast 46.9% | SF-268 CNS 48.3% | SF-295 CNS 36.8% | SF-539 CNS 30% | UACC-257 melanoma 41% | M14 melanoma 18.1%
active: NCI-H522 lung -10.6% | RXF 393 renal 8.59%

CC1CCN(C(=O)CCCl)c2ccccc21 (stereo not given)
inactive: NCI-H23 lung 90.6% | NCI-H226 lung 105% | NCI-H322M lung 107% | HOP-62 NSCLC 112% | NCI-H460 lung 101% | HOP-92 NSCLC 115% | NCI-H522 lung 84.9% | A549/ATCC NSCLC 96.6% | 786-0 renal 110% | COLO 205 colon 111% | DU-145 prostate 113% | K-562 leukemia 147% | MALME-3M melanoma 121% | MDA-MB-231 breast 85.4% | RXF 393 renal 123% | SF-268 CNS 99.7% | SF-295 CNS 160% | SF-539 CNS 126% | UACC-257 melanoma 94.2% | M14 melanoma 95.4%

COc1cc(/C=C/C(=O)c2ccc(-n3cc(CN4CCN(c5cc6c(cc5F)c(=O)c(C(=O)O)cn6C5CC5)CC4)nn3)cc2)ccc1O
inactive: NCI-H23 lung 91.4% | NCI-H226 lung 82.1% | NCI-H322M lung 80.2% | HOP-62 NSCLC 67.7% | NCI-H460 lung 66.7% | HOP-92 NSCLC 79.3% | NCI-H522 lung 83.9% | A549/ATCC NSCLC 71.6% | 786-0 renal 53.9% | COLO 205 colon 106% | DU-145 prostate 77.5% | K-562 leukemia 40.5% | MALME-3M melanoma 94.5% | MDA-MB-231 breast 73.6% | RXF 393 renal 70.9% | SF-268 CNS 56.4% | SF-295 CNS 80.2% | SF-539 CNS 60.1% | UACC-257 melanoma 87.7% | M14 melanoma 79%

COC(=O)c1c2c(c(C)[n+]([O-])c1C)C(=O)C(NCc1cccc(Cl)c1)=CC2=O
active: NCI-H322M lung 1.86% | NCI-H522 lung -10.4% | A549/ATCC NSCLC 6.34% | COLO 205 colon -50.3% | K-562 leukemia 6.86% | MALME-3M melanoma -96.2% | MDA-MB-231 breast 3.99% | SF-539 CNS 4.07% | UACC-257 melanoma -37.5% | M14 melanoma 1.44%
inactive: NCI-H23 lung 14.7% | NCI-H226 lung 79.8% | HOP-62 NSCLC 41.6% | NCI-H460 lung 10.1% | HOP-92 NSCLC 38% | 786-0 renal 39.5% | DU-145 prostate 38.3% | RXF 393 renal 34.3% | SF-268 CNS 16.2% | SF-295 CNS 42.5%

NNCCc1ccc(NC(=O)CCCc2ccc(C(=O)Nc3ccccc3N)cc2)cc1
inactive: NCI-H23 lung 76.5% | NCI-H226 lung 74.3% | NCI-H322M lung 87% | HOP-62 NSCLC 69.6% | NCI-H460 lung 66.3% | HOP-92 NSCLC 31.2% | NCI-H522 lung 13.1% | A549/ATCC NSCLC 85.4% | 786-0 renal 81.6% | COLO 205 colon 75.6% | DU-145 prostate 90.7% | K-562 leukemia 43.5% | MALME-3M melanoma 56.9% | MDA-MB-231 breast 67.5% | RXF 393 renal 75.2% | SF-268 CNS 72.3% | SF-295 CNS 69% | SF-539 CNS 60.8% | UACC-257 melanoma 41.4% | M14 melanoma 72%

Cc1ccc(/C=C/C(=O)c2ccc(-n3cc(CN4CCN(c5cc6c(cc5F)c(=O)c(C(=O)O)cn6C5CC5)CC4)nn3)cc2)cc1
inactive: NCI-H23 lung 81.5% | NCI-H226 lung 84.6% | NCI-H322M lung 94.3% | HOP-62 NSCLC 81.3% | NCI-H460 lung 89.7% | HOP-92 NSCLC 76.2% | NCI-H522 lung 88.6% | A549/ATCC NSCLC 93.5% | 786-0 renal 64.9% | COLO 205 colon 101% | DU-145 prostate 96.3% | K-562 leukemia 86% | MALME-3M melanoma 96% | MDA-MB-231 breast 75.5% | RXF 393 renal 70.9% | SF-268 CNS 71.5% | SF-295 CNS 86.9% | SF-539 CNS 73.6% | UACC-257 melanoma 101% | M14 melanoma 87.4%

From PubChem BioAssay (NCI)
